Source: PubChem BioAssay
Where “and” joins values, the source holds several entries; their conditions need not be identical. Identical values can stand only once. Calls of active or inactive are those of the source.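 How the source made its calls, unless noted: active means normalized viability below 100% at a tested concentration; inactive means the rest.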

Assays:
[1] = stimulators of nuclear beta-catenin in C2C12, primary screen, imaging, WNT3A-conditioned medium, mouse C2C12, NPC library (AID 1117326; in the data active means nuclear beta-catenin stimulation mostly above about 4.2%, no sharp cut-off; inactive means mostly below about 10%); details: stronger effect = higher value
[2] = stimulators of insulin release from INS-1E, primary screen, cell-based, 5 mM glucose, NPC library (AID 1117329;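 active means compound raises insulin release from rat beta cells at 5 mM glucose, no numeric limit stated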); details: rat INS-1E insulin secretion, at 10 µM, stronger effect = higher value
[3] = growth inhibition of GSK3B-pretreated HCT116 cells – cell-based, CellTiter-Glo, 0.2 to 20 µM (AID 1117336;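 active means compounds lowering colon cancer cell viability after pretreatment blocking the GSK3B kinase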); details: HCT116 viability after GSK3B inhibitor, at 20 µM, stronger effect = higher value
[4] = inhibition of endothelial tube formation, primary screen, imaging, VEGF stimulated, CD31 staining, tube area, NPC library (AID 1117340;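 active means compound that reduces growth-factor-driven endothelial tube area in a mixed cell culture, no cutoff stated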); details: VEGF-stimulated ADSC/ECFC co-culture, at 10 µM, stronger effect = higher value
[5] = glucagon-like peptide 1 release enhancers, primary assay, NCI-H716 cell line, NPC library (AID 1117341;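 active means compound raises GLP1 secretion from the human gut endocrine cells, with no numeric limit stated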); details: NCI-H716 cells, at 10 µM, stronger effect = higher value
[6] = HCT116 colon cancer cell growth inhibition, primary screen, CellTiter-Glo luminescence, NPC library (AID 1117342;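 active means compounds that lower survival of HCT116 colon cancer cells in the luminescence readout, no numeric limit stated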); details: at 20 µM (top of the series)
[7] = CellTiter-Glo luminescent readout of SW480 viability loss, NPC library primary (AID 1117343;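 active means compounds that lower viability of the colon cancer cells in the luminescence readout, with no numeric limit stated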); details: CellTiter-Glo luminescence; at 20 µM (top of the series)
[8] = decreased DLD-1 cellular survival, CellTiter-Glo luminescent readout, NPC compound collection, primary HTS (AID 1117346;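 active means compounds that lower survival of DLD-1 colon cancer cells in the luminescence readout, no cutoff given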); details: DLD-1 viability, CellTiter-Glo luminescence; at 20 µM (top of the series)
[9] = molecular target: 6-phosphogluconate dehydrogenase, decarboxylating (Homo sapiens) (UniProt P52209); assay: 6PGD enzyme inhibitors, primary screen, biochemical, human, recombinant enzyme, NADPH absorbance (AID 1159550;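 active means at least 20% inhibition of 6-phosphogluconate dehydrogenase activity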); details: recombinant 6PGD, NADPH absorbance 341 nm; at 10 µM; stronger effect = higher value
[10] = modulation of C. elegans fzo-1 (AID 1259413; call rule not given here;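 further: fzo-1 mutant C. elegans worms in liquid wells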); details: C. elegans fzo-1 modulator screen, mean read-out; stronger effect = higher value
[11] = differential killing of epithelial or mesenchymal cells, primary screen, imaging, PC-3E GFP, TEM4-18 mCherry, co-culture (AID 1345086;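 active means compounds killing one labelled cell type while sparing the other, by normalised counts and ratio limits, not self-fluorescent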;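 on all read-outs here: cells exposed to compound for 72 h before imaging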;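 on red/green cell ratio (normalised): normalised mesenchymal count divided by normalised epithelial count so high means epithelial killing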); details: imaging cell counts, at 1 µM; for red/green cell ratio (normalised): actives lie on both sides, counts scaled to control wells, 1 = unselective
[12] = survival rescue of mitochondrial mutant cells in low glucose, primary screen, MELAS cybrids, Rieske KO mouse fibroblasts, CellTiter-Glo (AID 1508586;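 active means mean z-score across replicates of 1.96 or higher in either the MELAS or the Rieske mutant cell line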;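 further: z relative to plate mean and SD of compound and empty wells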)
[13] = molecular target: NAD(+) hydrolase SARM1 (Homo sapiens) (UniProt Q6SZW1); assay: SARM1 TIR NADase inhibitors, cell lysate, NAD-Glo luminescence (AID 1508614;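 active means compound whose remaining NAD level is above about 45 nM, limit read from the data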); details: SAM-TIR HEK293T lysate NADase, at 1 µM, stronger effect = higher value
[14] = ICB984 medulloblastoma cell growth inhibition, synergistic combos for chromothripsis tumors, cisplatin or BGB combos (AID 1671451; call rule not given here;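 further: cells exposed for 96 hours before readout; 0% = vehicle DMSO and 100% = killing by high DMSO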); details: ICB984 medulloblastoma cells, drug combinations, stronger effect = higher value
F380Y = assay: modulators of BK channel variants, profiling panel, selectivity assay, cell-based, U2OS BacMam, thallium flux, beta subunits (AID 1259406;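 active means thallium flux through the channel raised or lowered by more than 3 SD from vehicle-only wells, actives on both sides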;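 further: initial slope of Thallos dye fluorescence rise after thallium is added; log ratio against the mean of 0.3% DMSO vehicle wells on the same plate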); details: at 30 µM
F380Y/beta1 = assay: as above; details: at 30 µM
F380Y/beta2Delta = assay: as above; details: at 30 µM
[15] = ovarian cancer cell viability with rucaparib, profiling panel, oncology-focused library, rucaparib conditional (AID 1508598); details: patient-derived ovarian cancer cells, CellTiter-Glo viability, 144 h, stronger effect = lower value
[16] = molecular target: Mitogen-activated protein kinase 7 (Homo sapiens) (UniProt Q13164); assay: ERK5 transactivation activators in reporter cells, primary screen, cell-based, HTS (AID 1508626;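 active means luciferase signal above three times the same-plate solvent-only control wells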;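 further: luciferase driven by Gal4-ERK5 fusion binding five Gal4 sites before minimal TATA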); details: HeLa Gal4-ERK5 transactivation, 18 h, at 5 µM, stronger effect = higher value
[17] = measured here: epithelial PC-3E GFP cell survival
[18] = measured here: mesenchymal TEM4-18 mCherry cell survival
[19] = MELAS cybrid survival, CellTiter-Glo 48 h, stronger effect = higher value
[20] = Rieske KO mouse fibroblast survival, CellTiter-Glo 72 h

Sequence of 6-phosphogluconate dehydrogenase, decarboxylating (Homo sapiens) (P52209 whole entry, looked up): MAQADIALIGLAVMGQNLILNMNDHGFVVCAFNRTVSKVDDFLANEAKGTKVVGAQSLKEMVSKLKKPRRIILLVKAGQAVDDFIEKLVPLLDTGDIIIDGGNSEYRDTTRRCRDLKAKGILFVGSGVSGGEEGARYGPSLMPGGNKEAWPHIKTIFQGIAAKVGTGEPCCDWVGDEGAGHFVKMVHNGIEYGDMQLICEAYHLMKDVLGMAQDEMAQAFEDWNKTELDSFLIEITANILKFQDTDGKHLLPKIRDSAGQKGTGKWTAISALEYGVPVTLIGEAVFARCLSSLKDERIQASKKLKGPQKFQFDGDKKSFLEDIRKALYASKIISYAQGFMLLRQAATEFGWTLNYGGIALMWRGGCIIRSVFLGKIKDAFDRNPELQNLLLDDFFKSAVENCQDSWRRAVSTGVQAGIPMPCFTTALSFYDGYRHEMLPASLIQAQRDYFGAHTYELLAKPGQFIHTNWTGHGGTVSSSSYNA
Sequence of NAD(+) hydrolase SARM1 (Homo sapiens) (Q6SZW1 whole entry, looked up): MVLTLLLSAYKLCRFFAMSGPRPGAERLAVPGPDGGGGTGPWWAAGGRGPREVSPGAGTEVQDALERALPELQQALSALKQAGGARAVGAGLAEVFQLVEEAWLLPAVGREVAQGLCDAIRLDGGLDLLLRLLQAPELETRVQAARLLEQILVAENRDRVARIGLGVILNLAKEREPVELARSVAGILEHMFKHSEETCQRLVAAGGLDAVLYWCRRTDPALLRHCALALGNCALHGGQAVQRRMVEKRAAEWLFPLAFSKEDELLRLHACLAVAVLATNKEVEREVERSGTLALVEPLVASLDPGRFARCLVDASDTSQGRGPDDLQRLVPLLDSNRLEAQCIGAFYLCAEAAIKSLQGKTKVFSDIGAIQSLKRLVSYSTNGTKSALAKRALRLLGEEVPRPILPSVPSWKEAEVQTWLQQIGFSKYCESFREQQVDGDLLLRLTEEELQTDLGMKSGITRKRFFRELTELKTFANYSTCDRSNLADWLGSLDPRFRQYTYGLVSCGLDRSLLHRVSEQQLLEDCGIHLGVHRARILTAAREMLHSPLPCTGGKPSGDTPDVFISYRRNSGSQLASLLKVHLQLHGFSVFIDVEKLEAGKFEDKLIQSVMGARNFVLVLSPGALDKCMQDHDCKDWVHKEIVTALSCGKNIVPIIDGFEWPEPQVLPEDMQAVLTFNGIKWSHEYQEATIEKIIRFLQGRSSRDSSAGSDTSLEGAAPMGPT
Sequence of Mitogen-activated protein kinase 7 (Homo sapiens) (Q13164 whole entry, looked up, the tested form may be a part): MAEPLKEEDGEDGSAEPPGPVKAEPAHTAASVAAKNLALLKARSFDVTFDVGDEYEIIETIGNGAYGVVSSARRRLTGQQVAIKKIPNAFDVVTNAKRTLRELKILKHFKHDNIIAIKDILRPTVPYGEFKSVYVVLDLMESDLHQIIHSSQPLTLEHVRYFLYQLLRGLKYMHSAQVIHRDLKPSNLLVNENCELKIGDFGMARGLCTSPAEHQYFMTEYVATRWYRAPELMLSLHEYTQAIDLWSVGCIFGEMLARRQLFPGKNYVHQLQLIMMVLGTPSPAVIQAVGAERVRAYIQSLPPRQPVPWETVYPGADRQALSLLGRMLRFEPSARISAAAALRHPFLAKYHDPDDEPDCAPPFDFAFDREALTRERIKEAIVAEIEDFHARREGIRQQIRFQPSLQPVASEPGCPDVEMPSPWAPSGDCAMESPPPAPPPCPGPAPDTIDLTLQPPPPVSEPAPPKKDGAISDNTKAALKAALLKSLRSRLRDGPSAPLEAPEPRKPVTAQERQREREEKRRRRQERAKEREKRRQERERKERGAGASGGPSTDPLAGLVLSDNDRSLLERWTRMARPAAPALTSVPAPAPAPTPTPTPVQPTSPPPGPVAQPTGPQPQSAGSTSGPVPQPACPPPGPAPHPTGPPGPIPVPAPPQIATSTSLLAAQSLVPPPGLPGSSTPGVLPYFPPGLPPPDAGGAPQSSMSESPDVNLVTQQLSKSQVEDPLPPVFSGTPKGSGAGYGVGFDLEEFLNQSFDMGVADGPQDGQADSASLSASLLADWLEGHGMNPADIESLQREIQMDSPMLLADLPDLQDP

## O=C(O)CCCc1ccccc1
[1]; at 10 µM
  nuclear beta-catenin stimulation: 0.2% (inactive)
[1]; stimulation, at 2 µM
  nuclear beta-catenin stimulation: 0.9%
[2]
  insulin secretion stimulation: 1.8% (inactive)
[3]
  viability decrease: -6.2% (inactive)
[4]
  tube area decrease: -15% (inactive)
[5]
  GLP1 secretion stimulation: -1.1% (inactive)
[6]
  inhibition of viability: 0.1% (inactive)
[7]
  viability decrease (inhibition): 12.5% (inactive)
[8]
  viability decrease (inhibition): -3.9% (inactive)
[9]
  inhibition: -10% (inactive)
[10]
  mean signal: 232 (inactive)
[11]
  red/green cell ratio (normalised): 1 (inactive)
[11]; [17]
  normalised cell number: 1.12
[11]; [18]
  normalised cell number: 1.11
[12]; [19]
  z-score: -0.2 (inactive) and -0.108 (inactive)
[12]; [20]
  z-score: -0.148 and -0.948
[13]
  remaining NAD: 10 nM (inactive)
[14]; BGB IC20 combo, at 0.005 µM
  inhibition: -2.57%
[14]; BGB IC40 combo, at 0.005 µM
  inhibition: -13.4%
[14]; BGB IC40 combo, at 0.05 µM
  inhibition: 6.23%
[14]; at 0.5 µM
  inhibition: -32.1% (inactive)
[14]; cisplatin combo, at 0.05 µM
  inhibition: 3.61%
[14]; cisplatin combo, at 0.5 µM
  inhibition: -38.8%
[14]; cisplatin combo, at 5 µM
  inhibition: -20.8%
[14]; measured here: 5 uM single agent, at 5 µM
  inhibition: -6.76%
F380Y
  log fold change Tl+ flux: 0.0311 (inactive)
F380Y/beta1
  log fold change Tl+ flux: 0.0211 (inactive)
F380Y/beta2Delta
  log fold change Tl+ flux: -0.00447 (inactive)

## O=c1[nH]cnc2[nH]ncc12
[1]; at 10 µM
  nuclear beta-catenin stimulation: -0.8% (inactive)
[1]; stimulation, at 2 µM
  nuclear beta-catenin stimulation: 1%
[2]
  insulin secretion stimulation: -2.4% (inactive)
[3]
  viability decrease: 3.7% (inactive)
[4]
  tube area decrease: -6.1% (inactive)
[5]
  GLP1 secretion stimulation: 0.1% (inactive)
[6]
  inhibition of viability: 2.7% (inactive)
[7]
  viability decrease (inhibition): 25% (inactive)
[8]
  viability decrease (inhibition): -0.95% (inactive)
[9]
  inhibition: 10.8% (inactive)
[10]
  mean signal: 267 (inactive)
[11]
  red/green cell ratio (normalised): 1.08 (inactive)
[11]; [17]
  normalised cell number: 1.06
[11]; [18]
  normalised cell number: 1.15
[12]; [19]
  z-score: 0.356 (inactive) and -0.148 (inactive) and 0.116 (inactive)
[12]; [20]
  z-score: -0.183 and 0.499 and -0.321
[15]; at 0.000305 µM, OCI-C5x cells, with rucaparib 10 µM, 100% = cells with rucaparib alone
  viability: 116% (inactive)
[15]; at 0.000305 µM, OCI-C5x cells, without rucaparib
  viability: 122% (inactive)
[15]; at 0.000305 µM, OCI-P5x cells, with rucaparib 20 µM, 100% = cells with rucaparib alone
  viability: 106% (inactive)
[15]; at 0.000305 µM, OCI-P5x cells, without rucaparib
  viability: 127% (inactive)
[15]; at 0.00122 µM, OCI-C5x cells, with rucaparib 10 µM, 100% = cells with rucaparib alone
  viability: 124% (inactive)
[15]; at 0.00122 µM, OCI-C5x cells, without rucaparib
  viability: 130% (inactive)
[15]; at 0.00122 µM, OCI-P5x cells, with rucaparib 20 µM, 100% = cells with rucaparib alone
  viability: 105% (inactive)
[15]; at 0.00122 µM, OCI-P5x cells, without rucaparib
  viability: 118% (inactive)
[15]; at 0.00488 µM, OCI-C5x cells, with rucaparib 10 µM, 100% = cells with rucaparib alone
  viability: 118% (inactive)
[15]; at 0.00488 µM, OCI-C5x cells, without rucaparib
  viability: 125% (inactive)
[15]; at 0.00488 µM, OCI-P5x cells, with rucaparib 20 µM, 100% = cells with rucaparib alone
  viability: 98.6% (active)
[15]; at 0.00488 µM, OCI-P5x cells, without rucaparib
  viability: 111% (inactive)
[15]; at 0.0195 µM, OCI-C5x cells, with rucaparib 10 µM, 100% = cells with rucaparib alone
  viability: 114% (inactive)
[15]; at 0.0195 µM, OCI-C5x cells, without rucaparib
  viability: 121% (inactive)
[15]; at 0.0195 µM, OCI-P5x cells, with rucaparib 20 µM, 100% = cells with rucaparib alone
  viability: 104% (inactive)
[15]; at 0.0195 µM, OCI-P5x cells, without rucaparib
  viability: 114% (inactive)
[15]; at 0.0781 µM, OCI-C5x cells, with rucaparib 10 µM, 100% = cells with rucaparib alone
  viability: 117% (inactive)
[15]; at 0.0781 µM, OCI-C5x cells, without rucaparib
  viability: 124% (inactive)
[15]; at 0.0781 µM, OCI-P5x cells, with rucaparib 20 µM, 100% = cells with rucaparib alone
  viability: 99.6% (active)
[15]; at 0.0781 µM, OCI-P5x cells, without rucaparib
  viability: 105% (inactive)
[15]; at 0.313 µM, OCI-C5x cells, with rucaparib 10 µM, 100% = cells with rucaparib alone
  viability: 113% (inactive)
[15]; at 0.313 µM, OCI-C5x cells, without rucaparib
  viability: 117% (inactive)
[15]; at 0.313 µM, OCI-P5x cells, with rucaparib 20 µM, 100% = cells with rucaparib alone
  viability: 102% (inactive)
[15]; at 0.313 µM, OCI-P5x cells, without rucaparib
  viability: 105% (inactive)
[15]; at 1.25 µM, OCI-C5x cells, with rucaparib 10 µM, 100% = cells with rucaparib alone
  viability: 122% (inactive)
[15]; at 1.25 µM, OCI-C5x cells, without rucaparib
  viability: 114% (inactive)
[15]; at 1.25 µM, OCI-P5x cells, with rucaparib 20 µM, 100% = cells with rucaparib alone
  viability: 91.4% (active)
[15]; at 1.25 µM, OCI-P5x cells, without rucaparib
  viability: 105% (inactive)
[15]; at 5 µM, OCI-C5x cells, with rucaparib 10 µM, 100% = cells with rucaparib alone
  viability: 111% (inactive)
[15]; at 5 µM, OCI-C5x cells, without rucaparib
  viability: 109% (inactive)
[15]; at 5 µM, OCI-P5x cells, with rucaparib 20 µM, 100% = cells with rucaparib alone
  viability: 91.3% (active)
[15]; at 5 µM, OCI-P5x cells, without rucaparib
  viability: 98% (active)
[13]
  remaining NAD: 10 nM (inactive)
[16]
  luciferase signal: 36 AU (inactive)
F380Y
  log fold change Tl+ flux: 0.0236 (inactive)
F380Y/beta1
  log fold change Tl+ flux: 0.000941 (inactive)
F380Y/beta2Delta
  log fold change Tl+ flux: -0.00565 (inactive)
